Pin1 inh: qHTS Assay to Find Inhibitors of Pin1. Peptidyl-prolyl cis-trans isomerase NIMA-interacting 1 (Homo sapiens), Q13526. Potency, µM (titrated, usually from 115 µM), for the others: at the highest dose activity, negative = inhibition, actives largely listed as inhibitors. hit rate 0.009% among 390,000. Pin1 FP peptide displacement, HiFluor488, 10 min; active = well fitted inhibition curve with a large enough effect in the polarisation, with a control signal flat, not every such curve was filed as active; inconclusive = small, poorly fitted or top-dose-only effect, or effect the other way, or a change in a side signal; inactive = no such curve, though single readings can be large or run the other way; the % refers to the polarisation; also: % is scaled to controls: 0 for no effect and ±100 for the full control effect
Tb PFK inh: qHTS Assay to Find Inhibitors of T. brucei phosphofructokinase; ATP-dependent 6-phosphofructokinase (Trypanosoma brucei brucei), O15648; T. brucei PFK, ADP-Glo luminescence; Potency, µM (titrated, usually from 57.5 µM), for the others: at the top dose activity, negative = inhibition, usual class: inhibitors; hit rate 0.17% among 330,000; AID 485367, 2010;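 also: 0% = uninhibited 1x PFK enzyme wells and -100% = no-enzyme wells; nearly all actives have a fitted effect of over 60% in size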
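Compounds were pin-transferred as a titration series up to 57 uM into substrate buffer (0.5 mM F6P, 0.1 mM ATP, pH 8.0), then 1.25 nM PFK was added and reactions ran 45 min before ADP-Glo detection.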
Tb PGK inh: qHTS Assay to Find Inhibitors of Phosphoglycerate Kinase; Phosphoglycerate kinase, glycosomal (Trypanosoma brucei brucei), P07378; PGK/GAPDH coupled, Kinase-Glo luminescence, 60 min; hit rate 0.043% among 380,000; Potency, µM (top dose mostly 57.5 µM), inactives show at the highest dose activity change, negative = inhibition, actives largely listed as inhibitors; also: % is scaled to controls: 0 for no effect and ±100 for the full control effect; nearly all actives have a fitted effect of over 60% in size
Target sequence (P07378 whole entry, looked up): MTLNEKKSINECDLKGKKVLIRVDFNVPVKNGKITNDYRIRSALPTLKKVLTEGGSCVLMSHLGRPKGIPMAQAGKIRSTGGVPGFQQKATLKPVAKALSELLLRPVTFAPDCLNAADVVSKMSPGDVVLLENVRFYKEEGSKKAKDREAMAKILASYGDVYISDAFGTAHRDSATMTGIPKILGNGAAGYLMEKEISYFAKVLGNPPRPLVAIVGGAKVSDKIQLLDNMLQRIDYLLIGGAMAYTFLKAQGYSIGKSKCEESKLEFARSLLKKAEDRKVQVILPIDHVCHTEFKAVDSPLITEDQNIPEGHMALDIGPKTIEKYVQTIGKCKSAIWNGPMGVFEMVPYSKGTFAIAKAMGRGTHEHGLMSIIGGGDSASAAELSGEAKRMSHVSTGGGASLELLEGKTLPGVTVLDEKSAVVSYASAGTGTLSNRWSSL
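Luminescent ATP detection (Kinase-Glo Plus) follows a 60-minute room-temperature incubation, with wells lacking PGK as controls. Buffer: 100 mM TEA (pH 7.6), 5 mM MgCl2, 0.01% Tween-20. Coupling enzyme GAPDH (100 nM final) supplies unstable 1,3-BPG in-well.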
GLP1R ag: qHTS of GLP-1 Receptor Agonists; Glucagon-like peptide 1 receptor (Homo sapiens), P43220; Potency, µM (titrated, usually from 45.6 µM), for the others: top-dose activation, most hits filed as activators; hit rate 0.007% among 380,000; HEK293 GLP-1R CRE-luciferase, luminescence, 4-6 h; cells express a hypersensitive GLP-1R form; also: % of control where 0% means no effect
HEK293 tox: qHTS of GLP-1 Receptor Inverse Agonists: Cytotox Screen; AID 624418, 2012; hit rate 0.13% among 410,000; Potency, µM (highest dose often 38.3 µM), inactives show at the top dose activity change, negative = inhibition, most hits filed as inhibitors; HEK293 cAMP-luciferase reporter cells, luminescence, 24 h;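 also: loss of luciferase light is scored as toxicity; % is scaled to controls: 0 for no effect and ±100 for the full control effect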
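Cells in DMEM/10% Nu serum/1% pen-strep, 1536-well format. Pre-incubated 12 h, dosed with 23 nL compound, incubated a further 24 h. Luciferase detection, 12 min at room temp, luminescence.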
GLP-1R inv ag: qHTS of GLP-1 Receptor Inverse Agonists (Inhibition Mode); hit rate 1.6% among 410,000; HEK293 GLP-1R CRE-luciferase, luminescence, 24 h; GLP-1R form is constitutively active; Glucagon-like peptide 1 receptor (Homo sapiens), P43220; Potency, µM (highest dose often 38.3 µM), for inactives: at the highest dose activity change, negative = inhibition, most hits filed as inhibitors; AID 624417, 2012; also: % is scaled to controls: 0 for no effect and ±100 for the full control effect; nearly all actives have a fitted effect of over 55% in size
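Assay principle: reduced luminescence from a cAMP-responsive reporter in HEK293 cells co-expressing a constitutively active GLP-1R. Conditions: 24 hr compound incubation, 37 deg C, 5% CO2.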
* marks the source's active call; other numbers are inactive results; i = inactive; ? = inconclusive; . = no result shown. An excerpt weighted towards active compounds, which were near 1.8% of everything screened. Unless noted, calls follow the shape of the dose curve; as a rule, active = well fitted curve in the direction sought with a large enough effect; inconclusive = small, poorly fitted or top-dose-only effect, or another doubt; inactive = no such curve, though single readings can be large; an effect the other way counts as inactive or inconclusive. Potency is read from the fitted curve at half-maximal effect.

SMILES | Pin1 inh | Tb PFK inh | Tb PGK inh | GLP1R ag | HEK293 tox | GLP-1R inv ag
CCCOc1ccc(/C=C/C(=O)Nc2sc(C)c(C)c2C(=O)OCC)cc1OC | -15.3% | . | -1.8% | . | 10.3% | 5.0%
Cc1nn(C(=O)c2ccc(Cl)cc2)c(C)c1S(=O)(=O)N1CCOCC1 | -2.6% | . | 4.7% | 0.7% | 6.7% | 11.1%
S=C(NCCSCc1ccc(Cl)c(Cl)c1)Nc1ccccc1 | ? | . | 12.0% | -6.3% | ? | ?
CCN(CC)CCOc1ccc2c(c1)C(=NO)c1cc(OCCN(CC)CC)ccc1-2 | 11.2% | -6.9% | -9.7% | -2.6% | ? | ?
Cc1ccccc1NC(=S)NCC1CCN(C(C)c2ccccc2)C1 (stereo not given) | 7.3% | 5.6% | -8.3% | 3.2% | 0.7% | ?
Clc1ccccc1CSc1nc2ccncc2[nH]1 | -1.2% | -5.2% | -6.3% | 5.0% | -2.7% | -1.6%
CCSc1nc(C)cc(C)c1S(=O)(=O)c1ccccc1C | 5.3% | -4.0% | -9.5% | -26.6% | -3.3% | 8.91µM*
c1csc(-c2nc(NCC3CCCO3)c3ccccc3n2)c1 (stereo not given) | -1.2% | -2.2% | 1.6% | 16.3% | -12.2% | ?
CCOC(=O)C1=C(C)N=c2s/c(=C/c3ccc(OCC(=O)O)c(OC)c3)c(=O)n2C1c1ccc(Cl)cc1 (stereo not given) | ? | . | 14.1µM* | -2.6% | -1.2% | -16.6%
Fc1ccc(-n2ncc3c(Nc4cccc(Cl)c4)ncnc32)cc1 | -0.8% | . | -14.4% | . | -1.0% | ?
c1ccc(Cn2nnnc2C(c2ccccc2)N2CCN(c3nc4ccccc4s3)CC2)cc1 (stereo not given) | 2.3% | -4.1% | -4.7% | -4.0% | -9.3% | -11.3%
O=C(NCc1ccccn1)c1cc(Cl)ccc1OCc1ccccc1 | -14.9% | -4.5% | 3.4% | 3.7% | 0.8% | 3.55µM*
O=C(Nc1ccccc1)Nc1cc(OCC(F)(F)F)cc(OCC(F)(F)F)c1 | 1.4% | -3.5% | i | -0.1% | 5.62µM* | 2.82µM*
COc1ccc(OCC(=O)Nc2c(C(=O)N(CCN(C)C)Cc3ccco3)oc3ccccc23)cc1 | 7.6% | -7.8% | 1.8% | 5.4% | 10.3% | 7.94µM*
COc1ccc(-n2cc(CN3CCCC3)c(-c3cccc(F)c3)n2)cc1 | 27.6% | -0.9% | -5.7% | 14.7% | ? | ?
Cc1ccc(-n2nc(C(=O)N3CCN(c4cc(Cl)ccc4C)CC3)c(=O)n(C)c2=O)cc1 | 0.6% | . | -2.6% | . | 1.6% | 11.4%
Cc1ccc(Cn2nc(C)cc2C(=O)Nc2ccc(Cl)cc2)cc1 | -0.6% | 0.1% | -10.3% | 12.5% | 0.0% | 4.47µM*
Cc1ccc(CSCC(=O)Nc2ccccc2C(=O)O)cc1 | 0.7% | 0.5% | -3.0% | -3.6% | 4.3% | ?
O=C(Cc1ccccc1)Nc1ccc(NC(=O)C2CC2)nc1 | -10.6% | -0.1% | -9.0% | 2.9% | -8.4% | -5.5%
Fc1ccc(Oc2nc(-c3ccccn3)nc3ccccc23)cc1 | -1.6% | 1.3% | -3.1% | 11.5% | ? | 2.82µM*
COc1ccc(/C=N/NC(=O)c2cccnc2)cc1CN1CCc2cc(OC)c(OC)cc2C1C (stereo not given) | 1.5% | -1.3% | 3.7% | 2.6% | 0.5% | -29.7%
Cc1ccc(NS(=O)(=O)c2ccc3c(c2)NC(=O)CO3)cc1Cl | -3.0% | 0.2% | -7.2% | -1.1% | -9.8% | 10µM*
Nc1ccc(C(=O)N/N=C/c2cn(Cc3cccc(F)c3)c3ccccc23)cc1 | 0.5% | -7.6% | i | 7.7% | 3.7% | 5.01µM*
COc1ccc(/C=C2/CCC(CN3CCOCC3)C2=O)cc1 (stereo not given) | 7.2% | . | -7.5% | -17.1% | 5.01µM* | 5.62µM*
Cc1ccc(CNc2ccc([N+](=O)[O-])cc2C(N)=O)cc1 | 2.0% | -13.5% | -1.1% | ? | -8.0% | 44.9%

Assay outcomes: PubChem BioAssay, National Center for Advancing Translational Sciences (NCATS)
